Screens as filed in PubChem BioAssay.
Shown is part of a subset that was picked to be rich in hits.
Tb PYK inh: qHTS of Trypanosoma Brucei Inhibitors | pyruvate kinase (Trypanosoma brucei), Q57TT1 | TbPYK enzyme, Kinase-Glo Plus ATP luminescence, 45 min | Potency, µM (top dose mostly 76.8 µM), for the others: at the highest dose activity, negative = inhibition, most hits filed as inhibitors | 410,000 tested, 0.12% active | AID 624173, 2012; further: potency means the concentration at half of the fitted maximal effect; on the % scale 0 is the no-effect control and ±100 the full control effect; nearly all actives have a fitted effect of over 50% in size
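ADP (130 uM final) triggers the TbPYK reaction after compound addition; incubation is 45 min at room temperature. Kinase-Glo Plus is then added and luminescence imaged. Normalized data are fitted to concentration-effect curves.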
Giardia FBPA inh-1: qHTS Assay for Inhibitors of Fructose-1,6-bisphosphate Aldolase from Giardia Lamblia; A8B2U2; purified Giardia FBPA; Potency, µM (titrated, usually from 59.6 µM), for the others: at the top dose activity, negative = inhibition, usual class: inhibitors; 290,000 tested, 0.71% active; AID 2451, 2010; further: potency means the concentration at half of the fitted maximal effect; on the % scale 0 is the no-effect control and ±100 the full control effect; nearly all actives have a fitted effect of over 55% in size
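40 nM FBPA preincubated 10 min at RT with compound (up to 57.5 uM final), then substrate plus GAPDH/TPI/NAD/arsenate coupling and diaphorase/resazurin added. Fluorescence read after 20 min at RT, 525/598 nm.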
Cycloheximide cs: Cycloheximide Counterscreen for Small Molecule Inhibitors of Shiga Toxin | max response, % | cell reporter, cycloheximide protein synthesis inhibition counterscreen | AID 2314, 2010 | 300,000 tested, 12% active; in the data active means max response mostly above about 13%, no sharp cut-off; inactive means mostly below about 14%; further: read at 38.3 µM for the half of the compounds with a filed dose; 0% is about no effect
Sm TGR block: qHTS Assay for the Inhibitors of Schistosoma Mansoni Peroxiredoxins. Schistosoma mansoni thioredoxin glutathione reductase (TGR), Q962Y6. AID 485364, 2010. Potency, µM (highest dose often 114 µM), inactives show at the highest dose activity change, negative = inhibition, hits mostly inhibitors. 360,000 tested, 3% active. purified TGR, DTNB reduction, TNB absorbance 405 nm; further: potency means the concentration at half of the fitted maximal effect; on the % scale 0 is the no-effect control and ±100 the full control effect; nearly all actives have a fitted effect of over 60% in size
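Kinetic colorimetric format: TGR-catalysed, NADPH-driven DTNB reduction monitored via TNB absorbance. Enzyme dispensed at 20 nM; compound exposure 15 min at room temperature before reaction start.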
Shiga inhibitor: A qHTS for Small Molecule Inhibitors of Shiga Toxin; Vero cells, Shiga toxin protein synthesis inhibition reporter; inhibition, % at 38.7 µM; 290,000 tested, 9.2% active; AID 2315, 2010; in the data active means inhibition mostly above about 28%, no sharp cut-off; inactive means mostly below about 43%; further: 0% is about no effect
LmPK inh: qHTS Assay for Inhibitors of Leishmania Mexicana Pyruvate Kinase (LmPK). AID 1721, 2009. Potency, µM (highest dose often 57.5 µM), for the others: at the top dose activity change, negative = inhibition, usual class: inhibitors. Q27686. purified LmPK, Kinase-Glo ATP luminescence, 1 h. 290,000 tested, 0.37% active; further: potency means the concentration at half of the fitted maximal effect; on the % scale 0 is the no-effect control and ±100 the full control effect
Target sequence (Q27686 whole entry, looked up): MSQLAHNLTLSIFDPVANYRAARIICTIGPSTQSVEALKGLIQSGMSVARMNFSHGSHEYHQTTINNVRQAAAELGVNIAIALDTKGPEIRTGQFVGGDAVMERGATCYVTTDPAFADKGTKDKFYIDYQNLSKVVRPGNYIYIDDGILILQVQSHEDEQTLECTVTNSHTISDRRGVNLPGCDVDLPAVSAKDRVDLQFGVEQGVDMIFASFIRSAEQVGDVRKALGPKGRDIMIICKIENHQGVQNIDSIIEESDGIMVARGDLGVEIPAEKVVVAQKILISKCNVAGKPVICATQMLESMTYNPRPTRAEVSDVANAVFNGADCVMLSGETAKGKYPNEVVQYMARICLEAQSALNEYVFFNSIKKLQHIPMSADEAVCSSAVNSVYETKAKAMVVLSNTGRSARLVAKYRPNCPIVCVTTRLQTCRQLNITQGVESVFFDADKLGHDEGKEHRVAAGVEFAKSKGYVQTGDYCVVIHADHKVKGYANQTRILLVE
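Screened at intermediate enzyme activity to detect both inhibitors and activators: LmPK at 0.1 nM, with a 0.5 nM enzyme column as activation reference. PEP 0.5 mM, ADP 0.1 mM; ATP detected by luminescence after 1 h.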
Giardia growth: qHTS Assay for Inhibitors of Fructose-1,6-bisphosphate Aldolase from Giardia Lamblia: Giardia lamblia growth inhibition | shares compounds with Giardia FBPA inh-1 | Giardia lamblia trophozoite growth inhibition | Potency, µM (series often up to 57.5 µM), without a hit: at the highest dose activity change, negative = inhibition, hits mostly inhibitors | 1,500 tested, 5% active | AID 2785, 2010;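 further: potency means the concentration at half of the fitted maximal effect; trophozoites exposed to compound for 48 h at 37 °C; on the % scale 0 is the no-effect control and ±100 the full control effect; nearly all actives have a fitted effect of over 70% in size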
Mammalian tox: qHTS Assay for Inhibitors of Fructose-1,6-bisphosphate Aldolase from Giardia Lamblia: Mammalian cellular toxicity; shares compounds with Giardia FBPA inh-1; mammalian cell viability counter-screen, qHTS; Potency, µM (doses to about 57.5 µM), for the others: top-dose viability change, negative = toxicity, most hits filed as inhibitors; 1,500 tested, 4% active;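 further: Chinese hamster ovary cells used as mammalian cytotoxicity surrogate; viability measured as cellular ATP by luminescence; potency means the concentration at half of the fitted maximal effect; compound exposure lasted 48 h before reading; on the % scale 0 is the no-effect control and ±100 the full control effect; nearly all actives have a fitted effect of over 60% in size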
Giardia FBPA inh-2: qHTS Assay for Inhibitors of Fructose-1,6-bisphosphate Aldolase from Giardia Lamblia: Primary screen confirmation | shares compounds with Giardia FBPA inh-1 | purified Giardia aldolase enzyme activity, qHTS | Potency, µM (doses to about 57.5 µM), for the others: top-dose activity change, negative = inhibition, actives largely listed as inhibitors | 1,500 tested, 5% active | AID 2787, 2010; further: potency means the concentration at half of the fitted maximal effect; on the % scale 0 is the no-effect control and ±100 the full control effect; nearly all actives have a fitted effect of over 45% in size
Rabbit FBPA inh: qHTS Assay for Inhibitors of Fructose-1,6-bisphosphate Aldolase from Giardia Lamblia: Rabbit FBPA Selectivity. shares compounds with Giardia FBPA inh-1. Rabbit muscle FBPA enzyme inhibition, selectivity counter-screen. Potency, µM (highest dose often 57.5 µM), for the others: at the top dose activity, negative = inhibition, actives largely listed as inhibitors. 1,500 tested, 4% active; further: potency means the concentration at half of the fitted maximal effect; on the % scale 0 is the no-effect control and ±100 the full control effect; nearly all actives have a fitted effect of over 60% in size
Target sequence (P00883 whole entry, looked up): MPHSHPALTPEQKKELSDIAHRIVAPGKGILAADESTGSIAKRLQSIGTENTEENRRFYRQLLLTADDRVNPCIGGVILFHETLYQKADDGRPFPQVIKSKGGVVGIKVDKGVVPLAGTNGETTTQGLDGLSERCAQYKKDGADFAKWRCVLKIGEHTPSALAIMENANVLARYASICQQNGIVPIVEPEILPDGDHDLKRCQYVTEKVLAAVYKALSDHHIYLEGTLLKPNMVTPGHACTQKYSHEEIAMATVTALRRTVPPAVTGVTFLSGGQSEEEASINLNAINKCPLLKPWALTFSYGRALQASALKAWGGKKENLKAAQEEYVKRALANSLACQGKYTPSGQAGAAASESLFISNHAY
GAPDH counter: qHTS Assay for Inhibitors of Fructose-1,6-bisphosphate Aldolase from Giardia Lamblia: Coupling assay counterscreen confirmation; Potency, µM (highest dose often 57.5 µM), for the others: at the top dose activity change, negative = inhibition, hits mostly inhibitors; 1,500 tested, 6% active; shares compounds with Giardia FBPA inh-1; GAPDH coupling enzyme counterscreen, biochemical, qHTS; further: potency means the concentration at half of the fitted maximal effect; on the % scale 0 is the no-effect control and ±100 the full control effect; nearly all actives have a fitted effect of over 55% in size
The depositor's hits bear a star; ? = inconclusive; . = not tested or not shown; [ ] = remark or other dose. Unless noted, the call rests on the fitted dose curve; in most records, active means well fitted curve in the direction sought with a large enough effect; inconclusive means small, poorly fitted or top-dose-only effect, or another doubt; inactive means no such curve, though single readings can be large; an effect the other way counts as inactive or inconclusive.

SMILES | Tb PYK inh | Giardia FBPA inh-1 | Cycloheximide cs | Sm TGR block | Shiga inhibitor | LmPK inh | Giardia growth | Mammalian tox | Giardia FBPA inh-2 | Rabbit FBPA inh | GAPDH counter
Cc1ccc(S(=O)(=O)N2C[C@H]3C(=O)C[C@@H](c4ccccc4F)N(S(=O)(=O)c4ccc(C)cc4)[C@H]3C[C@H]2c2ccccc2F)cc1 | 5% | . | . | . | . | . | . | . | . | . | .
CCN1C(=O)CC(N2CCN(c3ccc(Cl)cc3)CC2)C1=O (stereo not drawn) | 0% | -2% | -1 | 0% | -14 | 0% | . | . | . | . | .
C/C=N/NC(=O)c1cc(Br)ccc1O | 2% | 0% | 12 | 3% | 20 | -5% | . | . | . | . | .
C#CCn1c(C2CC(=O)N(c3ccc(OCC)cc3)C2)nc2ccccc21 (stereo not drawn) | 1% | . | . | 6% | . | . | . | . | . | . | .
O=C(N/N=C/c1ccc2c(c1)OCCO2)c1ccncc1 | -8% | 2% | 21 | 8% | 29 | -21% | . | . | . | . | .
C=CCNC(=S)NNc1nc2sc3c(c2c(=O)[nH]1)CC(C)(C)OC3 | -16% | 1.3µM* | 1 | -18% | -7 | 1% | ? | 0% | 2% | 6% | 4%
COc1ccccc1OCc1ccc(C(=O)NC2CCCCC2)o1 | -1% | -1% | -2 | -12% | -2 | 1% | . | . | . | . | .
Cc1cc(C)c2oc(-c3cccc(NC(=O)COc4ccccc4Cl)c3C)nc2c1 | -9% | . | . | 3% | . | . | . | . | . | . | .
Cc1ccc(S(=O)(=O)N2CCN(C(=O)CSc3nnc(C)c(=O)[nH]3)CC2)cc1 | -15% | 28µM* | 1 | -1% | 16 | 18% | ? | 5% | 6% | 14% | 22%
CCOc1ccccc1NC(=O)C(c1ccccc1)N1Cc2ccccc2C1=O (stereo not drawn) | -3% | . | . | 9% | . | . | . | . | . | . | .
CO/N=C(/C(=O)N[C@@H]1C(=O)N2C(C(=O)O)=CCS[C@H]12)c1cnc(N)s1 | . | 16µM* | -3 | -27% | -2 | 4% | -21% | 3% | -13% | -8% | -6%
COC/C=C/C1=CC2=CC(=O)C(C)(OC(=O)c3cnc4ccccc4n3)C(=O)C2=CN1Cc1ccccc1 (stereo not drawn) | 3% | 2.2µM* | -3 | ? | 3 | -3%[11.5 µM] | -20%[38.3 µM] | -8% | ? | ? | 25µM*
CCNC(=S)NS(=O)(=O)c1ccc(CC)cc1 | 1% | 6.3µM* | -1 | ? | -20 | 0% | 3%[10.4 µM] | 5% | 9% | 4% | 20%
COC(=O)c1scc(C)c1NC(=O)c1ccccc1F | 1% | 16% | 16 | 9% | 14 | -2% | . | . | . | . | .
O=C(O)c1[nH]c2ccc(Cl)cc2c1CC(=O)N1CCN(c2ccccc2)CC1 | 1% | -2% | -7 | -8% | -15 | 1% | . | . | . | . | .
Cn1c(=O)c2ccccc2n2c(=S)[nH]nc12 | -9% | 16µM* | -6 | 2% | 18 | 1% | 23% | 11% | 12% | 3% | 9%
Cc1cccc(C)c1NC(=O)NC1(C(=O)NCC2CCCO2)CCCCC1 (stereo not drawn) | 4% | -3% | -7 | -6% | -2 | 0% | . | . | . | . | .
CCC1CCCCN1S(=O)(=O)c1ccc(C(=O)Nc2nnc(C3CC3)o2)cc1 (stereo not drawn) | 4% | 25µM* | -4 | 0% | -14 | 7% | 11%[10.4 µM] | -16% | 6% | 13% | 7%
N#C/C(=C\c1c(Oc2ccc(Br)cc2)nc2ccccn2c1=O)c1nc2ccccc2s1 | ? | . | . | -17% | . | . | . | . | . | . | .
CCCCC(=O)Nc1nnc(S(=O)(=O)N(CC)c2ccc(OC)cc2)s1 | 2% | -1% | -1 | -17% | 3 | 4% | . | . | . | . | .
CCN(c1ccccc1)S(=O)(=O)c1ccc(C(=O)Nc2nnc(C3CC3)o2)cc1 | 3% | 8.9µM* | -3 | -9% | -15 | 4% | 45µM* | -19% | -1% | 12% | 5%
CCN(Cc1ccccc1)S(=O)(=O)c1cc(C(=O)NC2CCCCCC2)ccc1OC | 2% | -1% | 7 | -1% | 7 | 4% | . | . | . | . | .
Cc1cc(C)c(O)c(N)c1 | . | 20µM* | -2 | 3.2µM* | -4 | 2% | -5%[10.4 µM] | 5% | ? | ? | -28%
Cc1ccc([N+](=O)[O-])cc1NC(=S)NC(=O)c1c(Cl)cnn1C | 5% | 7.9µM* | 8 | -24% | -13 | 1% | 12%[38.3 µM] | 0% | -2% | 6% | -18%
CCC(NC(=O)NNC(N)=S)(C(F)(F)F)C(F)(F)F | -8% | 20µM* | -2 | 1% | 19 | -2% | 17% | 9% | 6% | 3% | 7%
SMILES | Tb PYK inh | Giardia FBPA inh-1 | Cycloheximide cs | Sm TGR block | Shiga inhibitor | LmPK inh | Giardia growth | Mammalian tox | Giardia FBPA inh-2 | Rabbit FBPA inh | GAPDH counter
CCN(c1ccccc1)S(=O)(=O)c1ccc(C(=O)Nc2nnc(CSC)o2)cc1 | -17% | 16µM* | -5 | -5% | -10 | -6% | 5%[10.4 µM] | -3% | 5% | 18% | 13%
N#Cc1cc([N+](=O)[O-])ccc1NC(=O)CSc1n[nH]c(=O)[nH]c1=O | -4% | . | . | . | . | . | . | . | . | . | .
CC(C)C(=O)N1CCCC1(C)C(=O)Nc1ccc(-n2cncn2)cc1 (stereo not drawn) | 7% | . | . | . | . | . | . | . | . | . | .
O=C(Nc1ccc(N2CCN(C(=O)c3ccccc3)CC2)cc1)c1cccs1 | 1% | 15% | 4 | 0% | 30 | 8% | . | . | . | . | .
COc1cc(N=c2ssnc2Cl)cc(OC)c1 | 28µM* | 16µM* | -1 | 79µM* | 14 | -22% | -3%[10.4 µM] | -9% | -3% | -11% | 16%
CC(=NCCc1ccccc1)C1=C(O)CCC1=O | -5% | 2% | -1 | -29% | -3 | -2% | . | . | . | . | .
COc1ccc(C(=O)N(Cc2ccco2)Cc2cccs2)cc1 | . | . | 1 | . | 2 | . | . | . | . | . | .
